Measurements reported in PubChem BioAssay (NCI).
About 79,000 compounds went through this panel and 15% of them were active in at least one assay; those are over-represented in the sample as a whole. The source made the active and inactive calls. Cut-off read from the data, not from the text of the source: active = growth inhibition above about 70%; inactive = the rest.

Key:
[1] = NCI Yeast Anticancer Drug Screen. Data for the rad52 strain (AID 147);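 note: 0% = growth of vehicle-treated control cultures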; details: S. cerevisiae rad52 mutant growth inhibition, stronger effect = higher value
Procedure, shortened: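 Here a repair-compromised yeast strain receives each compound; its growth is then quantified and normalised to vehicle-only controls.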

[2] = NCI Yeast Anticancer Drug Screen. Data for the rad50EPP+ strain (AID 151);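 note: 0% = growth of vehicle-treated control cultures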; details: S. cerevisiae rad50 mutant strain, stronger effect = higher value
Procedure, shortened: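 Read-out is yeast growth inhibition relative to vehicle; cells used were the rad50EPP+ strain.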

[3] = NCI Yeast Anticancer Drug Screen. Data for the mgt1 strain (AID 153); details: S. cerevisiae mgt1 mutant growth inhibition, stronger effect = higher value
Procedure, shortened: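 Measured: inhibition of mgt1 yeast growth by compound, normalized to vehicle-treated cultures.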

[4] = NCI Yeast Anticancer Drug Screen. Data for the rad50 strain (AID 155);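 note: 0% = growth of vehicle-only cultures of the same strain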; details: S. cerevisiae rad50 strain growth inhibition, stronger effect = higher value
Procedure, shortened: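 Growth of the mutant yeast was measured after compound exposure and referenced to vehicle-treated cultures.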

[5] = NCI Yeast Anticancer Drug Screen. Data for the mec2-1 strain (AID 157); details: S. cerevisiae mec2-1 strain, stronger effect = higher value
Procedure, shortened: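 Using mec2-1 yeast: add compound, measure growth, express inhibition versus vehicle-treated cultures.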

[6] = NCI Yeast Anticancer Drug Screen. Data for the rad14 strain (AID 159);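 note: 0% = growth of vehicle-treated control cultures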; details: S. cerevisiae rad14 strain growth inhibition, stronger effect = higher value
Procedure, shortened: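 Here, inhibition of yeast growth was measured after compound exposure, using a strain with a genetic defect in DNA damage repair and vehicle-treated cultures as the reference.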

[7] = NCI Yeast Anticancer Drug Screen. Data for the sgs1 mgt1 strain (AID 161);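 note: 0% = growth of cultures given vehicle only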; details: S. cerevisiae sgs1 mgt1 strain, stronger effect = higher value
Procedure, shortened: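 This yeast growth screen uses a strain with defined DNA-repair lesions; compound-treated growth is compared with vehicle-treated growth.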

[8] = NCI Yeast Anticancer Drug Screen. Data for the CLN2oe strain (AID 163);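 note: 0% = growth of vehicle-only control cultures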; details: S. cerevisiae CLN2oe strain, stronger effect = higher value
Procedure, shortened: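 Whole-cell yeast growth assay. A strain engineered for altered cell-cycle control received compound, and inhibition relative to vehicle-treated cultures was recorded.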

[9] = NCI Yeast Anticancer Drug Screen. Data for the cln2 rad14 strain (AID 165);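 note: 0% = growth equal to vehicle treated cultures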; details: S. cerevisiae cln2 rad14 strain, stronger effect = higher value
Procedure, shortened: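 Yeast strain cln2 rad14, bearing defects in cell cycle control and DNA repair, serves as the test system; values reflect growth inhibition compared with vehicle.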

[10] = NCI Yeast Anticancer Drug Screen. Data for the bub3 strain (AID 167); details: S. cerevisiae bub3 mutant strain, stronger effect = higher value
Procedure, shortened: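 Whole-cell yeast assay. The mutant strain was incubated with compounds, and growth inhibition was determined by comparison with vehicle-treated cells.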

[11] = NCI Yeast Anticancer Drug Screen. Data for the wt2 strain (AID 169);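 note: 0% = growth of vehicle-treated yeast cultures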; details: S. cerevisiae wt2 strain growth inhibition, stronger effect = higher value
Procedure, shortened: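 Treated yeast vs. vehicle-treated yeast: growth inhibition determined.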

[12] = NCI Yeast Anticancer Drug Screen. Data for the mlh1 strain (AID 171);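 note: 0% = growth of vehicle-treated control cultures of the same strain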; details: S. cerevisiae mlh1 strain growth inhibition, stronger effect = higher value
Procedure, shortened: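 A yeast strain with a defined genetic lesion serves as the test organism. Cultures receive compound or vehicle, and growth is measured.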

[13] = NCI Yeast Anticancer Drug Screen. Data for the sgs1 strain (AID 173);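 note: 0% = growth of vehicle-only control cultures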; details: S. cerevisiae sgs1 mutant, stronger effect = higher value
Procedure, shortened: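 A genetically defined yeast mutant is incubated with the test compound, and its growth is compared to that of the same strain given vehicle.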

[14] = NCI Yeast Anticancer Drug Screen. Data for the mlh1 rad18 strain (AID 175); details: S. cerevisiae mlh1 rad18 strain growth inhibition, stronger effect = higher value
Procedure, shortened: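 Steps: expose repair-defective yeast to compound; measure growth; express inhibition against vehicle-treated controls.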

[15] = NCI Yeast Anticancer Drug Screen. Data for the rad18 strain (AID 177); details: S. cerevisiae rad18 mutant growth inhibition, stronger effect = higher value
Procedure, shortened: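 Measured value is growth inhibition of a yeast strain bearing a DNA repair alteration, referenced to vehicle-treated cells.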

[16] = at 5.0 µM (retest, dose inferred, filed as 0.5)
[17] = at 50.0 µM (retest, dose inferred, filed as 5.0)

Measured: growth inhibition

O=C(CC(=O)n1nc(-c2ccccc2)c(N=Nc2ccc(Cl)cc2)c1-c1ccccc1)Nc1cccc(Cl)c1
inactive: [1]; at 1.2 µM -4% | [1]; at 3.7 µM -1% | [1]; at 11.0 µM 1% | [1]; at 33.0 µM 0% | [1]; at 100.0 µM 0% | [2]; at 1.2 µM 1% | [2]; at 3.7 µM 8% | [2]; at 11.0 µM 14% | [2]; at 33.0 µM 26% | [2]; at 100.0 µM 29% | [3]; at 1.2 µM -5% | [3]; at 3.7 µM -5% | [3]; at 11.0 µM -7% | [3]; at 33.0 µM -4% | [3]; at 100.0 µM -6% | [4]; at 1.2 µM -2% | [4]; at 3.7 µM 1% | [4]; [16] 7% | [4]; at 11.0 µM 0% | [4]; at 33.0 µM 2% | [4]; [17] -3% | [4]; at 50.0 µM 48.1% | [4]; at 100.0 µM 2% | [5]; at 1.2 µM -4% | [5]; at 3.7 µM -4% | [5]; [16] -4% | [5]; at 11.0 µM -2% | [5]; at 33.0 µM -3% | [5]; [17] -19% | [5]; at 50.0 µM 46% | [5]; at 100.0 µM -4% | [6]; at 1.2 µM -4% | [6]; at 3.7 µM -3% | [6]; at 11.0 µM -2% | [6]; at 33.0 µM -1% | [6]; at 100.0 µM 1% | [7]; [16] 0% | [7]; [17] 2% | [8]; at 1.2 µM -8% | [8]; at 3.7 µM -10% | [8]; at 11.0 µM -10% | [8]; at 33.0 µM -11% | [8]; at 100.0 µM -15% | [9]; [16] 2% | [9]; [17] 15% | [9]; at 50.0 µM 31.6% | [10]; at 1.2 µM 27% | [10]; at 3.7 µM 28% | [10]; [16] 8% | [10]; at 11.0 µM 34% | [10]; at 33.0 µM 45% | [10]; at 100.0 µM 51% | [11]; at 1.2 µM -3% | [11]; at 3.7 µM -3% | [11]; at 11.0 µM -3% | [11]; at 33.0 µM -5% | [11]; at 100.0 µM -5% | [12]; at 1.2 µM -5% | [12]; at 3.7 µM -2% | [12]; at 11.0 µM -2% | [12]; at 33.0 µM -4% | [12]; at 100.0 µM -6% | [13]; at 1.2 µM -4% | [13]; at 3.7 µM -2% | [13]; at 11.0 µM 1% | [13]; at 33.0 µM 0% | [13]; at 100.0 µM 1% | [14]; [16] -5% | [14]; [17] 17% | [14]; at 50.0 µM 57.1% | [15]; at 1.2 µM -4% | [15]; at 3.7 µM -4% | [15]; at 11.0 µM -1% | [15]; at 33.0 µM 1% | [15]; at 100.0 µM 0%
active: [7]; at 50.0 µM 73.7% | [10]; [17] 78% | [10]; at 50.0 µM 88.7%
